# Screening data as filed in PubChem BioAssay.
# In the library only some 2% were active in any assay of this set; here they are far more common.
# LYPLA1 inh: LYPLA1 inhibitors, primary screen, counter-screen for PME1 inhibitor project, biochemical, fluorescence polarization, FP-Rh probe ABPP. Acyl-protein thioesterase 1 (Homo sapiens), O75608. hit rate 0.16% among 320,000. inhibition, % at 5.9 µM. recombinant LYPLA1;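 active means inhibition above the mean of all tested compounds plus 3 SD, set per campaign, cut at about 14% in these data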;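 further: inhibitors block serine hydrolase probe labeling of LYPLA1 so polarization falls; 0% = enzyme with DMSO and 100% = wells lacking LYPLA1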
# Target sequence (O75608 whole entry, looked up): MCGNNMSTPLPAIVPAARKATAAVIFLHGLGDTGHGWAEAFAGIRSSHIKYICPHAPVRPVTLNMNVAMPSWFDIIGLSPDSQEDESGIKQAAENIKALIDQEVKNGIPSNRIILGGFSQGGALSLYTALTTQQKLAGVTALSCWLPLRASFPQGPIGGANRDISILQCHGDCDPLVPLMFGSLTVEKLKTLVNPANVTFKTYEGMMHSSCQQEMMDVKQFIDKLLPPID
# GSTO1 inh: inhibitors of recombinant GSTO1, primary screen, counter-screen for RBBP9 inhibitor project, biochemical, fluorescence polarization; hit rate 1.1% among 300,000; inhibition, % at 5.96 µM; activity-based probe fluorescence polarization; AID 1974, 2009; Glutathione S-transferase omega-1 (Homo sapiens), P78417;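 active means inhibition above the campaign mean inhibition plus 3 SD, cut at about 35% in these data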;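 further: 0% = GSTO1-1 with DMSO and 100% = wells lacking GSTO1-1 enzyme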
# PME-1 inh: PME-1 inhibitors via competitive probe labeling, primary screen, biochemical, fluorescence polarization, FP-Rh probe, HTS. hit rate 0.53% among 320,000. Protein phosphatase methylesterase 1 (Homo sapiens), Q9Y570. inhibition, % at 5.9 µM. recombinant PME-1;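 active means inhibition above the campaign mean of all compounds plus 3 SD, cut at about 26% in these data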;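 further: competitive labeling of PME-1 active site by serine hydrolase directed probe; 0% = PME-1 with DMSO and 100% = wells lacking PME-1 enzyme; inhibitors block probe labeling so polarization falls and inhibition rises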
# Target sequence (Q9Y570 whole entry, looked up): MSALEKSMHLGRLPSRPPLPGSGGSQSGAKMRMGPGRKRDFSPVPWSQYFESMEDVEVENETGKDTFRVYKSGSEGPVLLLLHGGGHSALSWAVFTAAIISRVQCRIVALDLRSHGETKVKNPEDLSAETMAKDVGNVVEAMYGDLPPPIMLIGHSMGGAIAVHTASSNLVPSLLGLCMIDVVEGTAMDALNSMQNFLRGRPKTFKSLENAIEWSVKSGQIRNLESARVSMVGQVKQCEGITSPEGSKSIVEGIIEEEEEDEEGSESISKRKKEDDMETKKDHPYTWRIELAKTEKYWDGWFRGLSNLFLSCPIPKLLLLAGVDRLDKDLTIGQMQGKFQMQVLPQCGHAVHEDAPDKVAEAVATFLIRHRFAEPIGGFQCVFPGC
# LYPLA2 counter: LYPLA2 inhibitors, primary screen, counter-screen for PME1 inhibitor project, biochemical, fluorescence polarization, FP-Rh probe ABPP; inhibition, % at 5.9 µM; recombinant LYPLA2; hit rate 0.38% among 320,000; Acyl-protein thioesterase 2 (Homo sapiens), O95372;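 active means inhibition above the screen-wide mean plus 3 SD, limit set per campaign, cut at about 26% in these data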;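 further: 0% = LYPLA2 with DMSO and 100% = wells lacking LYPLA2 enzyme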
# Fam108B inh: mouse Fam108B serine hydrolase inhibitors, primary screen, counter-screen for RBBP9 inhibitor project, biochemical, fluorescence polarization | recombinant Fam108B, FP-Rh probe fluorescence polarization | inhibition, % at 9.51 µM | hit rate 0.33% among 300,000;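 active means inhibition above the screen mean inhibition plus 3 SD, computed separately per campaign, cut at about 18% in these data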;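 further: inhibitors lower polarization as less probe binds the enzyme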
# PREPL inh: PREPL enzyme inhibitors, primary screen, biochemical, fluorescence polarization; AID 2751, 2010; recombinant PREPL, fluorescence polarization activity-based probe; hit rate 0.68% among 320,000; inhibition, % at 5.96 µM; in the data active means inhibition above about 43%;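 further: 0% = enzyme with DMSO and 100% = wells lacking enzyme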
# An asterisk follows results filed as active; / = not tested or not shown.
SMILES,LYPLA1 inh,GSTO1 inh,PME-1 inh,LYPLA2 counter,Fam108B inh,PREPL inh
COc1ccccc1NC(=O)c1ccc(NC(=O)CSc2ncn[nH]2)cc1,-1.1,-3.5,2.8,7.1,-1.0,-1.1
O=C(Nc1ccc(O)cc1)C1CC=CCC1 (centres undefined),7.4,37.0*,14.3,17.8,9.1,16.1
CCN(CC)c1ccc(C(=O)Nn2cnc3ccccc3c2=O)cc1,-0.7,-3.0,0.3,0.8,-0.3,7.7
Oc1ccc(/C=N/N2CCN(C3c4ccccc4-c4ccccc43)CC2)cc1O,-4.9,44.3*,0.7,4.1,5.5,-2.8
CSCCC(NC(=O)c1ccco1)C(=O)NCCc1ccc(Cl)cc1 (centres undefined),/,/,/,/,/,-6.9
CCN1C(=O)c2ccccc2S(=O)c2ccc(C(=O)NCc3ccccn3)cc21 (centres undefined),4.2,37.1*,5.6,7.5,1.6,-0.1
CC1=NN(c2ccccc2)C(=O)C1N=Nc1cccc(O)c1 (centres undefined),0.5,-1.1,28.2*,7.3,7.6,10.9
COc1ccccc1NC(=O)c1cc2ccc(O)cc2o/c1=N\O,1.9,-9.5,27.4*,7.4,15.7,18.6
O=C(c1ccc(S(=O)(=O)N2CCOCC2)cc1)N1CCN(c2cccc(Cl)c2)CC1,-7.2,6.8,6.1,4.3,0.5,17.4
COc1cc(/C=C2/C(=O)N(c3ccccc3)N=C2C)ccc1OS(=O)(=O)c1ccccc1,-4.6,35.7*,12.8,1.6,10.2,-3.0
Cc1ccc(CN2CCN(/N=C/c3ccc(O)c(O)c3)CC2)cc1,0.5,35.9*,4.9,6.6,1.5,26.5
Cc1cc(C)cc(N(CCC(=O)Nc2nnc(C)s2)S(=O)(=O)c2ccc(Cl)cc2)c1,1.6,-0.3,-2.9,-1.7,3.1,-6.4
CCCCCNc1nc(-c2ccccc2)cs1,-4.2,0.8,0.5,-4.5,4.2,69.9*
CN1C(=O)CC(C(=O)Nc2ccccc2F)SC1=Nc1ccc2c(c1)OCO2 (centres undefined),0.5,-3.2,5.1,8.9,9.9,8.8
COc1ccc(-c2[nH]c3ccccc3c2SCCN)cc1,-0.9,3.3,7.1,-2.1,1.6,55.4*
Cc1onc(-c2ccccc2)c1C(=O)c1ccccc1,0.6,7.9,6.2,7.0,0.6,0.2
C/C(=N/Nc1ccnc2cc(Cl)ccc12)c1ccc(N)cc1,-6.4,-0.6,35.8*,-8.9,6.1,37.5
CCCN(C(=O)COC(=O)CNC(=O)c1ccc2ccccc2c1)c1c(N)n(Cc2ccccc2)c(=O)[nH]c1=O,3.3,6.1,-1.3,4.8,2.1,-22.3
CC(C)N(C(=O)Cn1cnc2cc([N+](=O)[O-])ccc2c1=O)C(C)C,0.6,22.2,5.7,4.9,4.7,17.6
N#CC(C#N)=NNc1ccc(S(=O)(=O)N2CCCCC2)cc1,-9.5,21.1,28.4*,-1.6,3.2,10.0
Cc1ccn(C(=O)c2ccc(NC(=O)CC(C)C)cc2)n1,5.2,-4.3,-3.2,-2.6,-2.6,71.1*
O=C(NCc1cccs1)c1ccc([N+](=O)[O-])cc1Cl,4.3,4.7,4.5,2.1,-4.9,17.5
CCC(=NCc1ccc(Cl)c(Cl)c1)c1nc(-c2ccco2)oc1O,11.8,-0.6,17.2,-0.7,2.4,73.9*
C/C(=N/Nc1ccnc2cc(Cl)ccc12)c1ccc(O)cc1,-10.1,-8.1,33.3*,-1.6,9.6,39.5
CCOC(=O)c1ccc(S(=O)(=O)N2CCN(CC(O)COc3ccc(C#N)cc3)CC2)cc1 (centres undefined),-2.1,-2.9,-2.5,-0.3,0.9,10.8
SMILES,LYPLA1 inh,GSTO1 inh,PME-1 inh,LYPLA2 counter,Fam108B inh,PREPL inh
COc1ccc(Oc2coc3cc(OC(=O)/C=C/c4ccccc4)ccc3c2=O)cc1,3.7,3.2,5.5,12.3,0.3,27.7
Cc1cccc(N2CCN(C(=O)C3CCN(c4ncnc5c4nc4n5CCCCC4)CC3)CC2)c1C,-1.6,-2.1,4.6,13.1,-1.8,39.6
COc1ccc(N/C=C2\CCc3ccccc3C2=O)cc1,1.5,25.4,21.2,2.9,3.0,23.2
Cc1ccc(O)c(N=Nc2nccs2)c1,1.1,/,4.7,1.8,/,0.8
CC(C)n1nc(C(=O)Nc2cccc(S(=O)(=O)N3CCCCC3)c2)c2ccccc2c1=O,-11.0,/,-14.3,-7.5,/,-3.8
O=c1[nH]c(C2CCN(S(=O)(=O)c3ccc(F)cc3)CC2)nc2c1nnn2Cc1ccc2c(c1)OCCO2,-2.8,2.1,32.2*,-0.5,-8.1,1.1
CCCN(CCC)CCCNC(=O)c1cn(CC)c2ccc(S(=O)(=O)N(C)C3CCCCC3)cc2c1=O,-4.4,-0.3,49.1*,-8.2,3.8,13.1
Cc1ccc(CN2CCN(/N=C/c3ccc(C(=O)O)cc3)CC2)cc1,-1.5,1.6,-5.9,-1.7,9.8,14.2
CC(=O)Nc1ccc(S(=O)(=O)N2CCN(CC(=O)N3CCOCC3)CC2)cc1,1.1,-4.9,2.2,-0.3,0.3,5.8
Cc1cc(-c2ccccc2)nc(N/N=C/c2ccc(O)cc2O)n1,-9.0,17.4,39.9*,-1.4,7.0,28.1
O=C1S/C(=C\C=C\c2ccco2)C(=O)N1c1ccc(O)cc1,-8.5,24.5,-2.6,-3.3,5.2,7.2
CC1=NN(c2ccccc2)C(=O)/C1=C/c1cccs1,0.5,55.0*,0.4,4.3,-2.5,3.0
CCc1ccc(-c2cc(C(=O)N/N=C/c3c[nH]c4ccccc34)[nH]n2)cc1,-19.2,-30.4,39.6*,-23.1,1.7,37.7
CCCc1cc(=O)[nH]c(SCC(=O)c2ccc(S(=O)(=O)N3CCCC3)cc2)n1,0.8,36.6*,5.2,2.3,0.4,7.8
CC(C)(C)OC(=O)NCc1ccc(CNC(=O)c2nc[nH]c2C(=O)N2CCN(C(=O)OC(C)(C)C)CC2)cc1,1.2,/,-4.6,-5.2,/,-1.2
Cc1ccc(S(=O)(=O)c2c(C)cc(C)[nH]c2=O)cc1,3.5,3.4,-4.5,4.1,-2.8,14.4
CC(C)(C)c1ccc(NC(=O)COC(=O)c2ccc([N+](=O)[O-])s2)cc1,-0.3,39.5*,32.8*,16.1,11.7,24.4
Cc1ccc(NC(=S)NNC(=S)Nc2cccc(C(F)(F)F)c2)cc1,-11.5,38.0*,25.4,2.0,11.9,21.2
Cc1ccc(NC2=C/C(=N/S(=O)(=O)c3cccs3)c3ccccc3C2=O)cc1C,-1.6,30.2,4.5,-0.1,5.3,2.0
CCOc1ccccc1NC(=O)CC1Nc2cc(C)c(C)cc2NC1=O (centres undefined),-2.9,4.1,34.6*,-5.2,6.5,9.5
